Cav3 T inh: inhibitors of human Cav3.2 T-type calcium channel. Cav3.2-expressing cells, Fluo-4 calcium fluorescence FDSS; active compounds read low. O95180. B-score at 10 µM. 100,000 compounds, 4% hits;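 active = single-dose well whose peak fluorescence ratio is a statistical outlier from its plate by either plate-standardised score or position-corrected B-score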
PostGolgi ctrl: growth of the yeast control strain, post-Golgi counter-screen; efflux-deficient yeast background strain, growth absorbance A615, 16 h; inhibition, % at 10 µM; 98,000 compounds, 5% hits
PLAP activator: human PLAP activation. P05187. purified PLAP enzyme, luminescent substrate read-out; active compounds read high. activation fold at 20 µM. 96,000 compounds, 1.2% hits. AID 696; in the data active = activation fold above about 2
PostGolgi yeast: growth inhibition of a yeast mutant, post-Golgi transport screen. post-Golgi transport phenotypic cell assay. inhibition, % at 10 µM. 98,000 compounds, 0.9% hits. AID 739;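 note: yeast cells grown in 1536-well plates; yeast grown about 18 h at 30C before absorbance read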
hDAT+cocaine: changed human dopamine transporter uptake under cocaine IC80; LLC-PK1 hDAT cells, [14C]-dopamine uptake with cocaine IC80; actives deviate in either direction; B-score at 10 µM; Q01959; 110,000 compounds, 1.3% hits;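 active = Z score or B-score, a plate-position-corrected score, falls beyond the plate's 99.7% confidence bounds, in either direction; inactive = both scores lie inside the 99.7% bounds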
Each line names hits and unclear results; the compound was inactive in the other large screens; ! = not active in a repeat. Hits are enriched below; roughly 9.6% of the tested compounds scored in any of these assays. Cut-off read from the data, not from the text of the source, unless noted: active = inhibition above about 30%; inactive = the rest.

C=Cn1nc(C)c2ccccc2c1=O	none (no result: Cav3 T inh)
O=C(COC(=O)c1cc(=O)[nH]c2ccccc12)NC(=O)NC1CCCCC1	none
COc1ccc(OC)c(NS(=O)(=O)c2cc(OC)ccc2OC)c1	none
O=C(N/N=C/c1cccc(C(F)(F)F)c1)C1CCN(c2ncc(C(F)(F)F)cc2Cl)CC1	none
COc1ccc(-c2cc(C3CCN(c4cc(Cl)nc(N)n4)CC3)[nH]n2)cc1	PostGolgi ctrl 42.3
Cc1noc(C)c1C(=O)OCC(=O)Nc1cc(Cl)ccc1Oc1ccccc1	PostGolgi ctrl 37.8
CC(C)/C=C1\CCCCC1N(C)C(=O)NC(C)C (stereo not given)	none
CC(C)C[C@H]1C(=O)N2CCC[C@H]2[C@]2(O)O[C@](NC(=O)[C@@H]3C=C4c5cccc6[nH]c(Br)c(c56)CC4N(C)C3)(C(C)C)C(=O)N12 (stereo not given in full)	Cav3 T inh -4.8 (no result: PostGolgi ctrl, PLAP activator, PostGolgi yeast)
COc1ccc(N(CC(=O)Nc2cccc(SC)c2)S(C)(=O)=O)cc1Cl	Cav3 T inh -5.91
CC1CN(C2CCN(S(=O)(=O)c3ccc(F)cc3)CC2)CC(C)O1 (stereo not given)	PostGolgi ctrl 30.3, PostGolgi yeast 47.8
COc1ccc(C(=O)N2CCCC(c3nc(-c4ccc(OC)c(OC)c4)no3)C2)c(OC)c1 (stereo not given)	none
O=C(NNC1=C(C(=O)C(F)(F)F)CCC1)c1cccc(Cl)c1	Cav3 T inh -7.6, PLAP activator 2
O=C(CC(c1ccccc1)c1ccccc1O)NCCN1CCOCC1 (stereo not given)	hDAT+cocaine -7.82
Cc1nc(N)sc1-c1csc(Nc2ccc(Cl)cn2)n1	PostGolgi ctrl 41.7, hDAT+cocaine 4.46 (no result: PLAP activator)
CN=C(Nc1cc(Cl)ccc1Cl)SC1CC(=O)N(c2ccc(C(=O)OC)cc2)C1=O (stereo not given)	PostGolgi ctrl 38
Cn1nc(-c2ccc(Cl)cc2)nc2c(=O)n(C)c(=O)nc1-2	PostGolgi ctrl 107, PostGolgi yeast 106, hDAT+cocaine -4.4
CC1CN=C(N(C(=O)Nc2ccccc2)c2ccc(S(=O)(=O)N3CCOCC3)cc2)S1 (stereo not given)	none
Clc1ccc(-n2nnc(-c3cccnc3Cl)n2)cc1Cl	none (no result: PostGolgi ctrl, PLAP activator, PostGolgi yeast)
CCn1cc(/C=N\NC(=O)c2ccc3c(c2)c(C)c(C)n3Cc2ccccc2)c(C)n1	Cav3 T inh -6.6
COc1ccc(CN2CCc3cc(OC)c(OC)cc3C2)cc1O	none (no result: PostGolgi ctrl, PLAP activator, PostGolgi yeast)
CS(=O)(=O)c1ccc2nc(NC(=O)CCC(=O)c3cccs3)sc2c1	none
Cc1ccc(Cn2c(NCCc3ccccc3)nc3c2c(=O)n(C)c(=O)n3C)cc1	none
Cc1nc(NC(=O)c2cc3c(C)nn(-c4ccccc4)c3s2)sc1C(=O)Nc1ccccc1	PLAP activator 2.3 (no result: Cav3 T inh, hDAT+cocaine)
COc1ccc(Cl)cc1C(=O)CSc1nnnn1C1CCCC1	PostGolgi ctrl 35
COc1ccc(Cl)cc1NC(=O)CN(c1ccccc1)S(=O)(=O)N(C)C	Cav3 T inh -10.2
CCn1c(SCC(=O)O)nnc1C1CCCCC1	PostGolgi ctrl 31
CN(C)/C=C(\C#N)C(=O)Nc1ccc(F)cc1	hDAT+cocaine -2.24
Nc1nonc1C(=O)NCCNC(=O)c1cccs1	none
O=C(Nc1ccc2c(c1)OCCO2)C1CCCN(S(=O)(=O)c2cccs2)C1 (stereo not given)	none
CCOC(=O)/C(=C\c1cccnc1)C(=O)c1cc(C(C)=O)c(Nc2ccccc2)s1	Cav3 T inh 4.14, PostGolgi ctrl 89.9, PostGolgi yeast 110.8
Cc1ccc2nc(SCc3nnc(-c4ccccc4Br)o3)[nH]c2c1	none
CCn1c(CNc2ccc(Cl)cc2)nnc1SCc1ccc(Cl)cc1	Cav3 T inh -3.47 (no result: PostGolgi ctrl, PLAP activator, PostGolgi yeast)
COc1cc2[nH]c(=O)n(CCCCCC(=O)N3CCN(c4ccccc4)CC3)c(=O)c2cc1OC	hDAT+cocaine 3.52
CCn1c2ccccc2c2nnc(SCc3ccc(C(=O)OC)o3)nc21	PostGolgi ctrl 42
C=C(C)Cn1c(CCNC(=O)C(C)C)nc2ccccc21	PostGolgi ctrl 41
C=CCn1c(CCCNC(=O)C(C)(C)C)nc2ccccc21	PostGolgi ctrl 30
CCOC(=O)C1=NN(c2ccc(C)cc2)C2(S1)SC(C(C)=O)=C(C)N2c1ccccc1 (stereo not given)	none
O=C1CC(N2CCN(C3CC(=O)N(CCc4ccccc4)C3=O)CC2)C(=O)N1CCc1ccccc1 (stereo not given)	PostGolgi ctrl 46.7
C=CCn1c(-c2cccnc2Cl)nc2cc(Cl)c(Cl)cc21	PostGolgi ctrl 36.1
Cc1ncsc1CCOC(=O)C12CC3CC(CC(C3)C1)C2	PostGolgi ctrl 46.4
O=C(NCCCN1CCCC1=O)c1ccc(OCc2ccccc2)cc1	PLAP activator 2.1
O/N=C1/CC/C(=N\O)c2nn(-c3ccccc3)nc21	hDAT+cocaine -8
COc1ccc(CNC(=O)C(=O)NCC2OCCN2S(=O)(=O)c2cccs2)cc1 (stereo not given)	Cav3 T inh -4.9 (no result: PostGolgi ctrl, PLAP activator, PostGolgi yeast)
CCn1c(CNc2cccc(Cl)c2)nnc1SCc1ccccc1	none
CC1(C)Oc2ccc(C(=O)NC3CCCC3)cc2N(CC(=O)NC2CCCCC2)C1=O	none
Cc1cccc(S(=O)(=O)C(C#N)c2nc3ccccc3nc2N2CCCC2)c1 (stereo not given)	none
c1ccc(-c2cn3nc(-c4ccccc4)c(-c4ccccc4)nc3n2)cc1	Cav3 T inh -5.3
CC1(c2nnc(-c3ccncc3)o2)CC(c2ccccc2)=NO1 (stereo not given)	none (no result: PostGolgi ctrl, PLAP activator, PostGolgi yeast)
CCOc1nc(SCCOc2ccc(C)cc2)nc(N(C)C)n1	Cav3 T inh -6.45 (no result: PLAP activator)
Cn1c2c(c(=O)n(C)c1=O)C(NS(=O)(=O)c1ccccc1)(C(F)(F)F)C(=O)N2 (stereo not given)	none
Cc1ccc(-n2nnc(-c3nccn3C)n2)cc1	none (no result: PostGolgi ctrl, PLAP activator, PostGolgi yeast)
CC(=O)NC1(c2nnnn2CCOC(=O)Nc2ccc(Cl)cc2)CCCCC1	none
Fc1ccc2nc3n(c2c1F)CCCCCC3	PostGolgi ctrl 40
CCc1cc(-c2n[nH]c(=S)n2Cc2ccccc2)cs1	none (no result: Cav3 T inh, hDAT+cocaine)
c1ccc(-c2nc(N3CCCCCC3)nc(-n3ccnc3)n2)cc1	PostGolgi ctrl 72.0, PostGolgi yeast 62.1
COc1ccccc1C1(CC(=O)Nc2nccs2)CCOC(C(C)C)C1 (stereo not given)	none
COC(=O)c1ccc2c(=O)n(CCCCCC(=O)N3CCN(c4ccccc4)CC3)c(=O)[nH]c2c1	hDAT+cocaine -8.31!
Cc1oc(-c2ccc(Cl)cc2)nc1CN1CCC(C(=O)NCc2ccco2)CC1	none
Cc1ccc(/C(N)=N/OC(=O)c2cc(-c3ccccc3)nc3ccccc23)cc1	PostGolgi ctrl 30.7
CN(C(=O)COC(=O)c1ccccc1Nc1ccccc1)C1CCS(=O)(=O)C1 (stereo not given)	none
CCOC(=O)CSC1=C(C#N)C(c2sccc2C)C(C(C)=O)=C(C)N1 (stereo not given)	none
CNC(=S)NNC(=O)c1cccc(C(F)(F)F)c1	none (no result: Cav3 T inh)
CC(C)Nc1nc(Cl)nc(NNC(=O)C(C)Oc2ccccc2)n1 (stereo not given)	PLAP activator 2.2
COc1ccc(CN2CCn3ncc(C(=O)Nc4cc(C)cc(C)c4)c3C2=O)cc1	none
O=C(OCC(=O)N1CCCCCC1)c1cccs1	none
CCc1c(C)nc(SC)n(CC#N)c1=O	none
O=C(Nc1cccs1)OCCN1CCN(Cc2ccccc2)CCC1=O	none (no result: PostGolgi ctrl, PLAP activator, PostGolgi yeast)
COc1ccc2[nH]c(=O)c(C(c3nnnn3C3CCCC3)N(C)C3CCCCC3)cc2c1 (stereo not given)	none
CCn1cc(/C=N/NC(=O)c2ccc3c(c2)OCO3)c(C)n1	none
COc1ccccc1CNC(=O)C1CCN(Cc2nc(-c3cccc(Cl)c3)oc2C)CC1	Cav3 T inh -5.8
